Screening results (PubChem BioAssay)
NS1 inh – blocks influenza NS1 protein function. Potency, µM (series often up to 46.1 µM), for the others: at the highest dose activity, positive = more growth. 270,000 compounds, 0.4% hits; calls by dose curve; further: potency means the concentration at half of the fitted maximal effect; actives are rising curves; nearly all actives have a fitted effect of over 50% in size
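OD600 was taken as the measure of yeast growth restored by compound in an NS1-expressing S. cerevisiae strain. Cells had been washed out of glucose medium and diluted 1:100 into galactose -URA medium, pH 6.0.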
Cycloheximide cs – counter-screen for Shiga toxin inhibitors: cycloheximide protein synthesis inhibition; AID 2314; max response, %; 300,000 compounds, 12% hits; cell reporter, cycloheximide protein synthesis inhibition counterscreen; in the data active means max response mostly above about 13%, no sharp cut-off; inactive means mostly below about 14%; further: read at 38.3 µM for the half of the compounds with a filed dose; 0% is about no effect
Pf growth 48h – inhibits P. falciparum growth in the first generation, 48 h. P. falciparum luciferase growth in erythrocytes, 48 h. Potency, µM (highest dose often 28.7 µM), inactives show top-dose activity change, negative = inhibition, actives largely listed as inhibitors. 310,000 compounds, 5.9% hits. AID 504832; further: potency means the concentration at half of the fitted maximal effect; on the % scale 0 is the no-effect control and ±100 the full control effect
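In quantitative HTS format, infected erythrocytes bearing luciferase-reporter parasites were treated for a single generation at 37 C. Luminescence after adding detection reagent served as the growth measure.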
Pf growth 96h – inhibits malaria parasite growth, 96 h; P. falciparum luciferase reporter growth, 96 h; Potency, µM (doses to about 28.7 µM), without a hit: at the highest dose activity change, negative = inhibition, actives largely listed as inhibitors; 320,000 compounds, 6.9% hits; AID 504834; further: potency means the concentration at half of the fitted maximal effect; on the % scale 0 is the no-effect control and ±100 the full control effect
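P. falciparum expressing integrated firefly luciferase grown in erythrocytes (2% hematocrit, 0.05% parasitemia final) with compounds for 96 hours at 37 C, 5% CO2. Growth inhibition read as loss of luminescence after adding luciferase detection reagent.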
Giardia FBPA inh – blocks Giardia fructose-bisphosphate aldolase activity; A8B2U2; purified Giardia FBPA; Potency, µM (doses to about 59.6 µM), inactives show top-dose activity, negative = inhibition, most hits filed as inhibitors; 290,000 compounds, 0.71% hits; AID 2451; further: potency means the concentration at half of the fitted maximal effect; on the % scale 0 is the no-effect control and ±100 the full control effect; nearly all actives have a fitted effect of over 55% in size
Target sequence (A8B2U2 whole entry, looked up): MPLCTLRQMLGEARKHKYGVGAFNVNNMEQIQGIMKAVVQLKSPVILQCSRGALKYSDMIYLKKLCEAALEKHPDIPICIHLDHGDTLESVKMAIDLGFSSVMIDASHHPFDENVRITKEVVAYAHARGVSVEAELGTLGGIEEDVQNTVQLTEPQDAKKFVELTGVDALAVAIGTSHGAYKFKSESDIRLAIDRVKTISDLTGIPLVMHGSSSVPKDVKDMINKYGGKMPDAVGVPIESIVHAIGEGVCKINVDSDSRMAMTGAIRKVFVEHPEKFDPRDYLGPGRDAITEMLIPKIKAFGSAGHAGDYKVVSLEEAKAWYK
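Giardia FBPA (40 nM reagent) was preincubated 10 min at RT with compound (up to 57.5 uM final), then substrate plus GAPDH/TPI/NAD/arsenate coupling system with diaphorase/resazurin was added; resorufin fluorescence (525/598 nm) was read after 20 min.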
Shiga toxin inh – inhibitors of Shiga toxin in Vero cells; Vero cells, Shiga toxin protein synthesis inhibition reporter; inhibition, % at 38.7 µM; 290,000 compounds, 9.2% hits; in the data active means inhibition mostly above about 28%, no sharp cut-off; inactive means mostly below about 43%; further: 0% is about no effect
An asterisk follows results filed as active; ? = inconclusive; nt = no result given; [ ] = dose if it differs, or a comment. This is a sample that favours compounds with a hit; in the whole collection about 21% have one here. Unless noted, the call rests on the fitted dose curve; in most records, active means well fitted curve in the direction sought with a large enough effect; inconclusive means small, poorly fitted or top-dose-only effect, or another doubt; inactive means no such curve, though single readings can be large; an effect the other way counts as inactive or inconclusive.

SMILES	NS1 inh	Cycloheximide cs	Pf growth 48h	Pf growth 96h	Giardia FBPA inh	Shiga toxin inh
COc1ccc(C(=O)NCC(c2ccco2)N2CCc3ccccc32)c(OC)c1 (centres undefined)	nt	nt	11.7µM*	13.1µM*	nt	nt
NC(=O)C1CCN(c2nc(-c3cccc([N+](=O)[O-])c3)cs2)CC1	nt	nt	?	-19.2%	nt	nt
CC(C)(C)c1csc(NC(=O)C2=COCCO2)n1	nt	nt	203.3%	160.6%	nt	nt
CCc1ccc(OCC(=O)N2CCN(c3ccccc3F)CC2)cc1	nt	12.5	16.7%	6.57µM*	-0.3%	33.9
Cc1cc(C)c(C)c(S(=O)(=O)N2CCN(c3ccc(O)cc3)CC2)c1C	nt	-1.6	0.6%	-5.9%	-12.5%	3.0
COc1ccccc1N1CCN(c2ccnc3cc(Cl)ccc23)CC1	8.7%	-3.6	?	0.465µM*	10.6%	2.6
COc1ccc(N=C2SCC(=O)N2Cc2ccccc2)cc1	nt	21.6	-12.7%	9.28µM*	-12.0%	1.8
CCCCc1cc(=O)oc2cc(C)cc(OCC(=O)N3CCC(C(=O)O)(c4ccccc4)CC3)c12	22.3%	-2.5	?	?	20.5%	-3.5
CCOC(=O)c1c(NC(=O)C(c2ccccc2)c2ccccc2)sc2c1C1CCN2CC1	-4.6%	8.2	2.08µM*	?	-14.9%	9.3
Cc1cc(=O)[nH]c(SCCCOc2ccc(F)cc2)n1	-9.2%	27.4	nt	?	-4.1%	-3.2
Cc1ccccc1OCC(=O)N1CCCCCCC1	0.0%	1.8	-2.5%	?	-2.7%	27.5
COc1cc(C2c3cc4c(cc3C(OC3OC5COC(C)O[C@@H]5C(O)C3O)C3COC(=O)C23)OCO4)cc(OC)c1O (some centres undefined)	nt	nt	nt	nt	1.5%	nt
COCCCNC(=O)c1ccc2nc3ccccc3c(=O)n2c1	-6.2%	12.9*	43.3%	nt	nt	-1.1
Cc1ccc(C(=O)NCC(c2ccco2)N2CCc3ccccc32)cc1 (centres undefined)	nt	nt	-28.1%	?	nt	nt
O=C(NCCC1CCCCN1S(=O)(=O)c1ccccc1)C(=O)Nc1ccc(F)cc1F (centres undefined)	nt	nt	-2.0%	-20.4%	nt	nt
O=C(NNc1nc2c(F)cccc2s1)c1cc(=O)c2ccccc2o1	-11.7%	12.9	31.7%	43.0%	-21.2%	13.0
COc1ccc(-c2c(C)c3ccc(O)cc3oc2=O)cc1OC	0.9%	0.9	16.1%	15.0%	20.5%	8.4
COc1ccc(/C=N/NC(=O)c2ccccc2O)cc1CSc1ccccn1	-0.9%	9.0	-25.4%	-21.0%	12.0%	81.9
COc1ccc2oc3ccccc3c(=O)c2c1	-2.5%	-3.0	66.3%	41.0%	14.5%	13.5
CC(=O)Nc1nc2ccc(S(=O)(=O)N3CCCC3)cc2s1	5.1%	5.2	-6.5%	?	nt	-8.7
S=C(Nc1ccccc1)N1CCN(C/C=C/c2ccccc2)CC1	-0.3%	-2.0	-11.4%	5.1%	1.2%	-4.3
COc1cc(C=O)ccc1OCCCOc1ccc([N+](=O)[O-])cc1	25.9%	-1.9	1.5%	1.9%	-5.3%	9.7
Cc1ccc2nc(SCC(=O)Nc3ccccc3N3CCOCC3)c(C#N)cc2c1	0.9%	1.5	7.38µM*	?	0.7%	7.8
O=C(NCCC1=CCCCC1)NC12CC3CC(CC(C3)C1)C2	-55.6%	43.7*	-4.2%	-100.9%	3.6%	70.3*
c1cn(-c2ccnc(-c3ccc4c(c3)OCO4)n2)cn1	nt	nt	nt	nt	-1.0%	nt
SMILES	NS1 inh	Cycloheximide cs	Pf growth 48h	Pf growth 96h	Giardia FBPA inh	Shiga toxin inh
CSCC[C@@H]1NC(=O)C/C=C\[C@@H](C)COC(=O)[C@@H](CCSC)NC(=O)C/C=C\[C@@H](C)COC1=O	nt	nt	nt	nt	1.9%[12.9 µM]	nt
COc1ccc(NC(=O)N2CC[C@@]3(CCCNC3)C2)cc1	nt	nt	nt	nt	0.2%	nt
CC(C)Oc1cccc(C(=O)Nc2ccc(N3CCN(C)CC3)cc2)c1	14.2%	25.8*	23.5%	?	4.1%	nt
COC(=O)c1[nH]c2ccccc2c1NC(=O)CN1CCN(c2cccc(OC)c2)C(C)C1 (centres undefined)	-45.1%	-1.1	9.28µM*	nt	-7.5%	-15.5
c1cnc(Oc2ccc3oc4ccccc4c3c2)nc1	-11.1%	43.9*	80.3%	107.9%	10.4%	56.1*
O=C(NNC(=S)Nc1ccc(Br)cc1)c1ccccc1	-14.2%	22.5*	82.0%	?	7.7%	34.2
COc1ccccc1-c1ccc2ncnc(NC3CC3)c2c1	nt	nt	nt	nt	-2.9%	nt
COc1ccc(-c2c(-c3ccccc3OC)sc3ccccc23)cc1OC	14.7%	-3.3	?	9.28µM*	12.6%	-12.5
CCOC(=O)c1ccc(NC(=O)CSc2ccc(-c3cccnc3)nn2)cc1	nt	16.4*	-20.8%	-21.4%	-4.9%	53.9
COc1ccc(Nc2ccc(S(=O)(=O)N3CCCCCC3)cc2[N+](=O)[O-])cc1	17.4%	-6.2	-17.5%	?	1.3%	-7.6
COc1cccc(CNC(=O)CCN2C(=O)[C@@H]3Cc4ccccc4CN3C2=O)c1	4.7%	-4.0	-3.6%	43.4%	12.8%	-8.5
Cc1cccc(OCC(=O)Nc2ccc3c(c2)OCCO3)c1	-37.4%	61.8*	151.1%	2.5%	-0.5%	111.4*
CCCCCCNC(=O)N[C@H](C(=O)NCCC[C@H]1CN2C(=NC[C@H]2C)N1CCC(c1ccccc1)c1ccccc1)C(C)O (some centres undefined)	-83.3%	-5.6	9.28µM*	2.94µM*	?	-8.4
COCCn1c(SCC(=O)N2CCCc3ccccc32)nc2ccccc2c1=O	-36.1%	-1.7	?	2.2%	-0.7%	-13.6
CCOCCCNC(=O)Cn1nc(Cc2ccncc2)c2ccccc2c1=O	6.7%	-8.2	9.8%	11.2%	-0.7%	-8.8
COc1ccc(C(=O)c2sc(Nc3ccccc3)c(C(=O)Nc3ccc(OC)c(OC)c3)c2N)cc1	15.6%	12.0	13.1µM*	?	-11.0%	24.2
CC1=C(C(=O)OC(C)C)C(c2cn(-c3ccccc3)nc2-c2cccs2)NC(=O)N1 (centres undefined)	-6.1%	-3.2	?	?	0.0%	-7.8
Cc1ccc(C(=O)N2N=C(c3cccc(NS(C)(=O)=O)c3)CC2c2cccs2)cc1 (centres undefined)	?	-3.5	18.6%[0.00184 µM]	?	8.9%	-14.3
Cc1[nH]nc(-c2ccc(OCc3cnn(-c4ccccc4)c3)c(C)c2O)c1Oc1ccccc1	2.2%	-2.6	?	?	5.8%	-9.4
O=C(CN(Cc1ccccc1Cl)C(=O)c1csnn1)NCc1ccccc1	-2.8%	-3.7	15.7%	?	-4.8%	-2.4
COc1ccc(C(=O)NCCS(=O)(=O)NCc2ccccc2OC)cc1	nt	nt	26.2%	-1.3%	nt	nt
Cc1ccc(S(=O)(=O)N[C@@H]2COC(=O)C/C=C\[C@H](C)COC(=O)N[C@@H](C)C(=O)C/C=C\[C@H]2C)cc1	nt	nt	nt	nt	4.0%[12.9 µM]	nt
COc1ccc(NS(=O)(=O)c2ccc(OC)c(N(C)S(=O)(=O)c3ccc(Cl)cc3)c2)cc1	22.5%	8.9	11.7µM*	3.7µM*	-8.2%	8.2
